The record followed here is PubChem BioAssay AID2241 (Broad Institute, 2010).

Among all 21,000 compounds or so, about 110 (0.52%) were called active.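 The calls were made as follows: active = most replicate scores above 10, or exactly half above 10 with mean activity above 10; inconclusive = mean activity below 10 while half the replicates exceed 10; inactive = most replicate scores below 10.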 The sample as a whole holds a higher share of actives than the screen did.

The test is described as follows: inducers of caspase activity in MEF A1-2A-BIM cells, primary screen, A1 inhibitor project, cell-based, CaspaseGlo luminescence (AID 2241).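 Also: effector caspase 3 and 7 activity cleaving a DEVD luciferin substrate.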 The following applies: caspase-Glo luminescence, 3 h, active compounds read high, percent of clofoctol signal, DMSO as zero, concentration not given here.
Regarding `COc1cc(OC)cc(C(=O)N2CCN=C2c2ccccc2)c1`, the caspase activation was 0.196% (inactive).
As to `C[C@@H]1CN([C@@H](C)CO)C(=O)c2cc(NC(=O)c3ccncc3)ccc2O[C@H]1CN(C)S(=O)(=O)c1ccc(Cl)cc1`, the caspase activation was -0.107% (inactive).
Consider `O=C(COC(=O)c1cc2ccccc2oc1=O)c1ccccc1`, for which the caspase activation was -0.224% (inactive).
With `Cc1cccc(NC(=O)C2C3CC/C=C\CCC32)c1` (centres undefined) the figure was 1.35% (inactive); with `S=C(Nc1cccc(Cl)c1)NC1CCSc2ccc(Cl)cc21` (centres undefined), 1.82% (inactive).
To `C[C@H]1CN([C@@H](C)CO)C(=O)c2cc(NC(=O)CCC(F)(F)F)ccc2O[C@H]1CN(C)Cc1ccc(C(=O)O)cc1` belongs 0.236% (inactive); to `CCCCn1c2nc3ccccc3nc2c2c(N)ncnc21`, -0.174% (inactive).
With `C[C@@H]1CN([C@H](C)CO)C(=O)c2cc(NC(=O)Nc3ccccc3)ccc2O[C@H]1CN(C)S(=O)(=O)c1ccc(F)cc1` the figure was -0.342% (inactive).
For the molecule `C=C1C(=O)O[C@@H]2[C@H]3C(CO)=CC(=O)C3=C(C)C[C@H](OC(=O)Cc3ccc(O)cc3)[C@@H]12`, the caspase activation is -0.373% (inactive).
Consider `CC1(C)CC(=O)C(C=NCc2cccnc2)=C(O)C1`, for which the caspase activation was 1.24% (inactive).
Turning to `CCC(CC)NC(=O)C1c2ccccc2Oc2ccccc21`, the caspase activation was 0.418% (inactive).
In the case of `CCOC(=O)C1CCC(CN(Cc2ccccc2)S(=O)(=O)c2ccc(F)c(C)c2)CC1` (centres undefined), the caspase activation was 0.544% (inactive).
With `CC(C)(C)c1ccc(Cn2c(=N)n(CC(=O)O)c3ccccc32)cc1` the figure was -0.508% (inactive); with `COc1ccc(OC)c2c(C)cc(=O)[nH]c12`, 0.675% (inactive); with `CC1(C)CC(=O)C=C(Nc2ccccc2)C1`, 0.527% (inactive).
As for `O=C(NCc1ccc2c(c1)OCO2)c1ccc(Cl)cc1`, the caspase activation was -0.323% (inactive).
With `C[C@@H]1CN([C@@H](C)CO)C(=O)c2cc(NS(=O)(=O)c3ccccc3)ccc2O[C@H]1CN(C)CC1CCCCC1` the figure was -0.065% (inactive); with `O=C(NCN1CCCCC1)C12CC3CC(CC(C3)C1)C2`, 0.282% (inactive).
For `COC(=O)C1=C(C)Nc2c(c(=O)n(C)c(=O)n2C)C1c1cccc(OCc2ccccc2)c1` (centres undefined), the caspase activation was 0.0517% (inactive).
With `Cc1ccc(S(=O)(=O)Nc2ccc3c(c2)C(=O)N([C@@H](C)CO)C[C@@H](C)[C@@H](CN(C)Cc2ccncc2)O3)cc1` the figure was 0.309% (inactive).
Regarding `Cc1ccc(NC(N)=O)cc1`, the caspase activation was -0.167% (inactive).
With `C[C@H](CO)N1C[C@H](C)[C@H](CN(C)S(=O)(=O)c2cn(C)cn2)Oc2ccc(NS(=O)(=O)c3ccccc3)cc2C1=O` the figure was 0.0901% (inactive).
As for `NC(=O)N1CCc2ccccc21`, the caspase activation was 0.412% (inactive).
With `C[C@H]1CN([C@@H](C)CO)C(=O)c2cc(NS(C)(=O)=O)ccc2O[C@@H]1CN(C)S(=O)(=O)c1ccc(Cl)cc1` the figure was -0.347% (inactive).
With `O=C1CC(c2ccccc2)C(=O)N1c1ccc(F)cc1` (centres undefined) the figure was 0.129% (inactive); with `NC(=O)c1nnc2cc(-c3ccccc3)nn2c1N`, -5.53% (inactive); with `O=C(COc1ccccc1)NCCc1nc2ccccc2n1Cc1ccccc1`, 0.301% (inactive).
As for `COc1ccc(NC(=O)N(C)C[C@H]2Oc3ccc(NS(=O)(=O)c4ccc(F)cc4)cc3C(=O)N([C@@H](C)CO)C[C@@H]2C)cc1`, the caspase activation is -0.29% (inactive).
To `C[C@@H]1CN([C@H](C)CO)C(=O)c2cc(NC(=O)Cc3cn(C)c4ccccc34)ccc2O[C@@H]1CN(C)S(=O)(=O)c1cccs1` belongs -0.00537% (inactive); to `CCn1c(=O)c2c(n3c(SCC(N)=O)nnc13)-c1ccccc1CC21CCCCC1`, 1.18% (inactive).
In the case of `Cc1ccc(Nc2nc(C)cc(C)c2C(N)=O)cc1`, the caspase activation was 0.407% (inactive).
`CCOC(=O)N1CCC(NC(=O)NCc2noc3ccccc23)CC1`: the caspase activation is 0.501% (inactive).
To `CC(=O)N1[C@@H](c2ccc(C)cc2)SC(C)(C)[C@@H]1C(=O)O` belongs -0.0443% (inactive); to `C/C=C1\CC(C)(CC)C(C#N)(C#N)C(N)=C1C#N` (centres undefined), -1.08% (inactive).
With `COc1ccc(S(=O)(=O)Nc2ccc3c(c2)C(=O)N([C@H](C)CO)C[C@H](C)[C@H](CN(C)S(=O)(=O)c2ccc(Cl)cc2)O3)cc1` the figure was 0.103% (inactive); with `O=C(COc1cccc(NC(=O)c2ccccc2)c1)NCCOc1ccccc1`, -0.0599% (inactive).
With `CC1(C)Cc2c(sc3ncn4nc(COc5ccc(Cl)cc5)nc4c23)C(C)(C)N1` the figure was 0.338% (inactive); with `CCc1ccccc1NC(=O)c1ccc2snnc2c1`, 0.441% (inactive); with `C[C@H](CO)N1C[C@H](C)[C@H](CN(C)S(C)(=O)=O)Oc2ccc(NC(=O)CCCN(C)C)cc2C1=O`, 0.894% (inactive).
`O=C(/C=C/c1ccccc1)c1ccc(O[C@@H]2O[C@H](CO)[C@@H](O)[C@H](O)[C@H]2O)cc1O`: the caspase activation is -0.127% (inactive).
To `C[C@@H]1CN([C@H](C)CO)C(=O)c2cc(N(C)C)ccc2O[C@@H]1CN(C)S(C)(=O)=O` belongs 1.19% (inactive); to `O=c1c2ccccc2nc(SCc2ccc(F)cc2)n1-c1ccccc1`, -0.926% (inactive); to `Cc1ccc(S(=O)(=O)Nc2ccc3c(c2)C(=O)N([C@@H](C)CO)C[C@H](C)[C@@H](CN(C)Cc2ccc4c(c2)OCO4)O3)cc1`, -0.498% (inactive).
To `COc1ccc(S(=O)(=O)Nc2ccc3c(c2)C(=O)N([C@H](C)CO)C[C@@H](C)[C@H](CN(C)C(=O)Nc2ccc4c(c2)OCO4)O3)cc1` belongs 0.103% (inactive); to `COc1ccc(S(=O)(=O)Nc2ccc3c(c2)C(=O)N([C@@H](C)CO)C[C@H](C)[C@H](CN(C)Cc2ccc(C(=O)O)cc2)O3)cc1`, 0.618% (inactive); to `C/C=C(/C)C(=O)O[C@H]1CC(C)(C)C[C@H]2C3=CCC4[C@@]5(C)CC[C@H](O[C@@H]6O[C@H](C(=O)O)[C@@H](O[C@@H]7O[C@H](CO)[C@H](O)[C@H](O)[C@H]7O[C@@H]7O[C@H](CO)[C@@H](O)[C@H](O)[C@H]7O)[C@H](O)[C@H]6O[C@@H]6O[C@@H](C)[C@H](O)[C@@H](O)[C@H]6O)C(C)(C)C5CC[C@@]4(C)[C@]3(C)[C@@H](O)[C@@H](O)[C@@]12CO` (some centres undefined), -2.44% (inactive).
With `CCSC1=C(C#N)C(=O)NCS1` the figure was 0.116% (inactive); with `CC(=O)Nc1ccc(N=Cc2ccc(N3CCOCC3)cc2)cc1`, -0.682% (inactive); with `C[C@H](CO)N1C[C@H](C)[C@@H](CN(C)Cc2ccccc2)Oc2ccc(NC(=O)Nc3ccc4c(c3)OCO4)cc2C1=O`, 0.17% (inactive).
Take `CC(C)OC(=O)C1=c2s/c(=C\c3cccnc3)c(=O)n2C(N)=C(C#N)C1c1cccnc1` (centres undefined): the caspase activation is -0.566% (inactive).
On to `Cc1noc(C)c1S(=O)(=O)Nc1ccc2c(c1)C(=O)N([C@@H](C)CO)C[C@H](C)[C@H](CN(C)C(=O)Nc1ccc(C(F)(F)F)cc1)O2`, for which the caspase activation is -0.257% (inactive).
`C=CCn1cc(C=C2C(=O)N(C)C(=S)N(C)C2=O)c2ccccc21`: the caspase activation was 1.19% (inactive).
To `COc1nnc(-c2ccc(C)c(S(=O)(=O)N(C)C)c2)c2ccccc12` belongs 0.109% (inactive); to `CNC(=O)CSc1nc2ccccc2[nH]1`, 0.45% (inactive); to `O=C(Sc1ccc(Oc2ccc(SC(=O)c3ccco3)cc2)cc1)c1ccco1`, 1.99% (inactive).
As for `COc1cc(C=Nc2ccc(Cl)cc2)ccc1OC(=O)/C=C/c1cccs1`, the caspase activation was -0.187% (inactive).
With `Cc1ccc(-c2nc(Nc3ccccc3F)sc2C)cc1` the figure was -0.917% (inactive).
To `CCC(C)NC(=O)Nc1ccc(C)c(Cl)c1` (centres undefined) belongs -1.99% (inactive); to `Cc1ccccc1N=C(N)N=C(N)N`, 0.116% (inactive); to `CC1=C(Cc2ccc(OC(=O)c3ccccc3)cc2)C(=O)C(C(C)C)CC1` (centres undefined), 0.579% (inactive).
To `O=c1oc2ccccc2cc1-c1ccc(Cl)cc1` belongs -4.58% (inactive); to `CC(C)CC1NC(=O)N(c2ccccc2)C1=O` (centres undefined), 0.301% (inactive).
Take `Oc1c(Cl)cc(Cl)cc1C1Nc2cc(C(F)(F)F)ccc2-n2cccc21` (centres undefined): the caspase activation is -0.566% (inactive).
For `CCOC(=O)c1cn(CC)c2cc(F)c(F)cc2c1=O`, the caspase activation was 0.158% (inactive).
To `CCCOc1ccc(Oc2nc(N(C)C)nc(N(C)C)n2)nn1` belongs 0.458% (inactive); to `C[C@H](CO)N1C[C@H](C)[C@H](CN(C)Cc2ccc(-c3ccccc3)cc2)Oc2ccc(NS(=O)(=O)c3ccccc3)cc2C1=O`, 0.241% (inactive).
To `O=C(CSc1nc2ccccc2o1)Nc1ccccn1` belongs -3.01% (inactive); to `COc1cccc(NC(=O)c2cc3c(s2)-c2c(C)cccc2OC3)c1`, -5.23% (inactive); to `C[C@@H]1CN([C@H](C)CO)C(=O)c2cc(NS(=O)(=O)c3ccc(F)cc3)ccc2O[C@H]1CN(C)Cc1ccncc1`, 0.648% (inactive).
Turning to `Cc1cc(-c2cccs2)c2c(N)c(C(=O)c3ccccc3)sc2n1`, the caspase activation is 1.1% (inactive).
To `CC1CCC(C(C)C)C(=O)/C1=C\c1ccc(NC(=O)CCC(=O)O)cc1` (centres undefined) belongs -1.52% (inactive); to `COc1ccc(CN(C)C[C@@H]2Oc3ccc(NC(=O)Nc4cccc5ccccc45)cc3C(=O)N([C@H](C)CO)C[C@H]2C)cc1`, -0.083% (inactive); to `O=C(NCc1ccc2c(c1)OCO2)C12CC3CC(CC(C3)C1)C2`, 0.545% (inactive).
To `O=C(NCc1ccccc1Cl)C1=CSCCO1` belongs -0.087% (inactive).
With `Cc1ccc(-c2nn(C(C)(C)C)c3ncnc(N)c23)cc1`, the caspase activation is 11.3% (active).
Regarding `C[C@@H]1CN([C@H](C)CO)C(=O)c2cc(NC(=O)NC3CCCCC3)ccc2O[C@H]1CN(C)S(C)(=O)=O`, the caspase activation was 0.129% (inactive).
To `O=C1CCCCC1C(=O)c1ccccc1` (centres undefined) belongs -0.0515% (inactive); to `O=C(CNC(=S)N(Cc1ccccc1)Cc1ccccc1F)N1CCCC1`, 0.68% (inactive).
To `O=c1c2c3c(sc2[nH]c(=S)n1Cc1ccccc1)CCCCC3` belongs -0.256% (inactive).
